# Article PMC4552634, “A New Set of Chemical Starting Points with Plasmodium falciparum Transmission-Blocking Potential for Antimalarial Drug Discovery” (PLoS ONE, 2015)
# In all, about 13,000 compounds went through this assay and about 3,200 (25%) showed an effect of 50% or more. The list shows a part of the results.
# System: P. falciparum stage V gametocytes
# Parameters: BacTiter-Glo ATP luminescence viability of purified stage V gametocytes in 384-well plates, per cent inhibition versus DMSO
# Conditions: 48 h, 5 µM; inhibitor
row,Compound,% Inhibition [%]
1,CCN(CC)CCN(Cc1ccc(-c2ccc(C(F)(F)F)cc2)cc1)C(=O)Cn1c(CCc2cc(F)c(F)c(F)c2)nc(=O)c2ccccc21 [TCMDC-140944],66.72
2,C/C=C1/CN2CC[C@H]1C[C@H]2[C@H](O)c1ccnc2ccc(OC)cc12 [TCMDC-138265],0.1494
3,Oc1ccc(CCNCCCCCCNCCc2ccc(Br)cc2)cc1O [TCMDC-131263],95.59
4,COc1ccccc1N1CCN(Cc2cc(C(C)C)c(C)cc2O)CC1 [TCMDC-124541],-1.392
5,CC(=O)c1ccc(N2C(=O)C3C(Cc4ccc(OC(C)(C)C)cc4)NC4(C(=O)N(Cc5ccc(C(C)(C)C)cc5)c5ccccc54)C3C2=O)cc1 (stereo not drawn) [TCMDC-139773],1.15
6,CC(C)c1ccc(NC(=O)Nc2ccc(CCNCCCc3ccccc3)cc2)cc1 [TCMDC-140707],4.807
7,O=C(NCc1cccs1)[C@H](Cc1ccccc1)Nc1ccnc(NCC2CCCCC2)n1 [TCMDC-134708],-6.926
8,COc1cc(C(=O)NCCCN2CCN(c3cc(Cl)ccc3OC)CC2)ccc1-c1nc2cc(Cl)c(Cl)cc2[nH]1 [TCMDC-140079],4.425
9,Clc1cc(Br)ccc1-c1ccc(CNCC2CCNCC2)o1 [TCMDC-124617],29.69
10,COc1ccc(-c2cccc(NC(=O)c3ccc(Cl)cc3)c2)cc1CN1CCCN(C)CC1 [TCMDC-132602],-35
11,CSc1nccc(-c2ccc3ccnc(N)c3c2)n1 [TCMDC-136641],63.58
12,FC(F)(F)c1ccc2[nH]c(-c3ccc(-c4ccc(CNCC5CCCO5)cc4)s3)nc2c1.O=C(O)C(F)(F)F (stereo not drawn) [TCMDC-133092],-19.94
13,O=C(C1CCN(C(c2ccccc2)c2ccc(Cl)c(Cl)c2)CC1)N1CC=CC1 (stereo not drawn) [TCMDC-135516],-15.6
14,COc1cc2nc(N3CCN(C(=O)c4cccc(I)c4)CC3)nc(N)c2cc1OC [TCMDC-131895],98.03
15,COc1ccc2nccc([C@@H](O)CN3CCC(NCc4ccc(OC)c(NC(C)=O)c4)CC3)c2c1 [TCMDC-141564],-24.43
16,CCCCN(Cc1cnccc1-c1ccc(Br)cc1)c1ccc(C(O)(C(F)(F)F)C(F)(F)F)cc1 [TCMDC-135242],23.71
17,O=C(NCc1ccc(Cl)cc1)c1ccc(CN2CCCN(Cc3cccc(O)c3)CC2)cc1 [TCMDC-136442],2.881
18,CCOC(=O)N(C)/N=C/[C@H](CCc1ccccc1)NC(=O)[C@H](CC(C)C)NC(=O)c1cc2cccc(OC)c2o1 [TCMDC-136018],75
19,CN1CCN(c2cc3c(cc2Br)CCN3C(=O)Nc2ccc(-c3cnc4ccccc4c3)cc2)CC1 [TCMDC-139280],14.3
20,NC1=NC(CCc2ccccc2)N(c2ccc(Cl)cc2)C(N)=N1 (stereo not drawn) [TCMDC-131290],6.603
21,CCCCNC(=O)[C@H](Cc1ccccc1)NC(=O)c1ccc(O)c(-c2ccc(Cl)c(Cl)c2)c1 [TCMDC-140840],16.49
22,COc1ccc(CC(=O)NC(CCN2CCC3(CC2)CN(S(C)(=O)=O)c2ccccc23)c2ccc(Cl)c(Cl)c2)cc1OC (stereo not drawn) [TCMDC-141764],25.44

row,Compound,% Inhibition [%]
1,CC1CCC2(CC1)NC(N)=NC(=N)N2OCCCCCCCCO (stereo not drawn) [TCMDC-131600],80.95
2,COc1cc2nc(Nc3ccc(C)cc3)nc(Nc3ccc(C)cc3)c2cc1OC.Cl [TCMDC-138540],91.22
3,NC1CCN(c2nc(NCCc3ccc(O)cc3)nc(NCc3ccccc3-c3ccccc3)n2)CC1 [TCMDC-133441],29.52
4,CC[C@]1(C)C[C@@H](NC(=O)NC(=O)c2ccc(OC)cc2)[C@]2(C)[C@H](C)CC[C@]3(CCC(=O)[C@H]32)[C@@H](C)[C@@H]1OC(=O)NC(=O)c1ccc(OC)cc1 [TCMDC-139025],34.49
5,O=C(/C=C/c1ccc(Cl)c(Cl)c1)NCCCCCN1CC[C@H](NC(=O)/C=C/c2ccccc2)C1 [TCMDC-139561],-7.699
6,Cc1ccc(N)cc1-c1nc(NC2CC(C)(C)NC(C)(C)C2)nc2c1ccc(=O)n2-c1c(F)cccc1F [TCMDC-135790],57.86
7,CC(C)(C)OC(=O)N(Cc1cc(-n2nnnc2C(F)(F)F)ccc1O)[C@H]1CCCN(C(=O)OC(C)(C)C)[C@H]1c1ccccc1 [TCMDC-132022],-21.48
8,CCOc1c(Br)cc(C)cc1CNCCCNc1nc2ccccc2[nH]1 [TCMDC-140090],7.25
9,CCn1c(Sc2ccc(C#N)c([N+](=O)[O-])c2)nnc1-c1ccc(Cl)cc1 [TCMDC-135597],65
10,Cc1[nH]c(C)c(-c2ccc(OCCSc3ccncc3)cc2)c(=O)c1Br [TCMDC-135220],64.24
11,COc1ccc(NC(=O)[C@H](CC(C)C)Nc2cc(C)nc(NCCc3ccc(F)cc3)n2)cc1 [TCMDC-134793],11.38
12,Oc1ccc(CCCNc2nc(NCc3cccc4ccccc34)nc(N3CCCNCC3)n2)cc1 [TCMDC-133445],-39.91
13,Cc1ccc(C(=O)Cn2nc(-c3ccc(C)c(S(=O)(=O)N4CCCCC4)c3)ccc2=O)cc1 [TCMDC-124714],32.41
14,CCOc1ccc2nc(C)cc(NN=Cc3cccc(C)n3)c2c1 [TCMDC-142050],48.92
15,COCCNCc1ccc(-c2ccc3c(Nc4ccc(Cl)cc4F)ccnc3c2)o1 [TCMDC-138390],17.71
16,O=c1c2c([nH]c3cc(Cl)ccc13)CCCC2 [TCMDC-123504],42.94
17,COc1ccc(C(=O)N2CCc3cc4nccc(N5CCN6CCC[C@H]6C5)c4cc32)cc1 [TCMDC-140035],84.78
18,Cc1nc2ccc(-c3nc4ccc(N)cc4[nH]3)cc2[nH]1 [TCMDC-123723],-56.67
19,CCOC(=O)c1ccc(NC(=O)Nc2ccc(-c3cccc(-c4nc5ccccc5[nH]4)c3)cc2)cc1 [TCMDC-133270],-42.41
20,Cc1ccc(/C=C/C(=O)NC2CCC(N3CCC(c4ccccc4C)CC3)CC2)cc1F (stereo not drawn) [TCMDC-133514],-74.34
21,Fc1ccc2nc(-c3ccc(-c4ccc(CNCc5ccccc5)cc4)cc3)[nH]c2c1 [TCMDC-132706],-8.739
22,CN1CCN(c2ccnc3cc4c(cc23)N(Cc2ccccc2)CC4)CC1 [TCMDC-139341],-3.615

row,Compound,% Inhibition [%]
1,O=C(Nc1ccc(Cl)c(Cl)c1)C1CCC(=O)N1[C@@H](Cc1ccccc1)C(=O)NCCc1ccc(Cl)cc1 (stereo partly drawn) [TCMDC-141411],6.201
2,Nc1ncc(-c2ccsc2)c2ccc(-c3ccc4cn[nH]c4c3)cc12 [TCMDC-135299],100.9
3,CCc1cc(Cc2cnc(N)nc2N)cc(CC)c1OC [TCMDC-137697],-15.83
4,Cc1cc(Nc2ncc3c(n2)N(C2CCC2)CC3)ccc1N1CCN(C)CC1 [TCMDC-134146],20.06
5,CCCNCc1ccc(-c2ccc(CN(CCOC)C(=O)COc3ccccc3Cl)cc2)nc1 [TCMDC-141541],51.3
6,O=C(Nc1ccc(-c2ccc(-c3nc4ccccc4[nH]3)cc2)cc1)Nc1ccc(Cl)c(Cl)c1 [TCMDC-133279],-60.39
7,O=C(O)C(F)(F)F.O=C1CCCN1CCCNCc1ccc(-c2ccc(-c3nc4cc(F)ccc4[nH]3)cc2)cc1 [TCMDC-132759],-31.18
8,NC(N)=NC(=O)Nc1ccc(Cl)c(C(F)(F)F)c1 [TCMDC-137469],-12.43
9,O=C(/C=C/c1ccc(Cl)c(Cl)c1)NCCCCCN1CCCC(CCCNC(=O)Nc2ccc(C(F)(F)F)cc2)C1 (stereo not drawn) [TCMDC-139517],56.6
10,N[C@@H](CCNCc1ccc(-c2cccnc2)cc1)Cc1ccc(F)c(F)c1 [TCMDC-132122],33.59
11,CC[C@H]1CN2CC[C@H]1C[C@@H]2[C@@H](OC(=O)c1ccc(Cl)cc1)c1ccnc2ccc(OC)cc12 [TCMDC-125492],-10.63
12,Cn1cncc1C(=O)Nc1cccc(-c2cccc(-c3nc4ccc(F)cc4[nH]3)c2)c1 [TCMDC-137058],82.61
13,CCOC(=O)c1sc(C(C)Nc2ccccc2)nc1-c1ccccc1 (stereo not drawn) [TCMDC-135642],18.56
14,CCCc1ccc(Nc2nc(C)cc(N(CC)CCCN3CCCCC3)n2)cc1 [TCMDC-132453],39.01
15,Cc1cc(NCCCOc2ccc(Cl)cc2)nc(NCc2ccccc2)n1 [TCMDC-137548],-22.71
16,O=C(NCCCc1ccccc1)c1ccc(O)c(-c2cc(Cl)cc(Cl)c2)c1 [TCMDC-140159],-73.77
17,O=c1cc(NCCCNCc2ccccc2-c2ccccc2)[nH]c2ccccc12 [TCMDC-139450],-0.2545
18,CC[C@H]1CN2CC[C@H]1C[C@H]2[C@H](O)c1cc(N2CCCC2)nc2ccc(OC)cc12 [TCMDC-141217],-33.27
19,CNC(=O)c1ccccc1Nc1cc(Nc2cc(OC)ccn2)ncc1Cl [TCMDC-135054],-20.04
20,CCC(C)NS(=O)(=O)c1ccc2nc(Nc3ccc(C)cc3)n(C3CCCCC3C)c2c1 (stereo not drawn) [TCMDC-136231],-48.39
21,CCn1cnc2c(N3CCCS3(=O)=O)cc(C(=O)N[C@@H](Cc3ccccc3)[C@H](O)CNC(C)(C)c3cccc(C(F)(F)F)c3)cc21 [TCMDC-135450],36.58
22,CCNc1cc(C)nc(Nc2ccc(NC(=O)c3ccccc3Br)cc2)n1 [TCMDC-124985],22.04
